Assay outcomes: PubChem BioAssay, The Scripps Research Institute Molecular Screening Center
PME-1 inh – PME-1 (human) inhibition; inhibition, % at 5.9 µM; hit rate 0.53% among 320,000; Q9Y570; recombinant PME-1, FP-Rh probe fluorescence polarization; AID 2130;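 active means inhibition above the campaign mean of all compounds plus 3 SD, cut at about 26% in these data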;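 further: competitive labeling of PME-1 active site by serine hydrolase directed probe; inhibitors block probe labeling so polarization falls and inhibition rises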
Target sequence (Q9Y570 whole entry, looked up): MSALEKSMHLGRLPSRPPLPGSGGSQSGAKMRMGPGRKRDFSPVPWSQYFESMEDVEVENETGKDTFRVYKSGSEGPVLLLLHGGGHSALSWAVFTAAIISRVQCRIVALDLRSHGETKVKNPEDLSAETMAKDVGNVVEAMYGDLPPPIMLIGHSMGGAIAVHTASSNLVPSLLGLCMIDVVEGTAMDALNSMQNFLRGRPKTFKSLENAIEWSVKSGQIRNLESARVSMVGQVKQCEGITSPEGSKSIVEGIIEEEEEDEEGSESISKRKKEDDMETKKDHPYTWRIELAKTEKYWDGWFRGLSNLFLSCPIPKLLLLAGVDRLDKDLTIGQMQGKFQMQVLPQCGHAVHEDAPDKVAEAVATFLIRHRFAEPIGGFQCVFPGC
PAFAH1B2 FP inh – inhibitors of human PAFAH1B2 | P68402 | recombinant PAFAH1B2, FP-rhodamine activity probe, fluorescence polarization | inhibition, % at 3.39 µM | hit rate 1.2% among 340,000 | AID 492953;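 active means inhibition above the mean of all tested compounds plus 3 SD, cut at about 24% in these data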
Target sequence (P68402 whole entry, looked up): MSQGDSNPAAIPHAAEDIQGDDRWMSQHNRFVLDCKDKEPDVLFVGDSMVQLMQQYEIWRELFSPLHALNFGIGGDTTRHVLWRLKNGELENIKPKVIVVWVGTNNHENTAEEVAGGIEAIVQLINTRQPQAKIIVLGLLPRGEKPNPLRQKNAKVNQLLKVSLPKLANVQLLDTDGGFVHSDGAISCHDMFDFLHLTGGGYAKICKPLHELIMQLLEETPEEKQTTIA
PAFAH2 FP inh – inhibitors of human PAFAH2; Q99487; inhibition, % at 3.39 µM; hit rate 0.99% among 340,000; recombinant PAFAH2, FP-rhodamine activity probe, fluorescence polarization;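 active means inhibition above the mean over all tested compounds plus 3 SD, cut at about 30% in these data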;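 further: inhibitors block probe labeling of enzyme so polarization drops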
PAFAH1B3 inh – PAFAH1B3 (human) inhibition; Q15102; recombinant PAFAH1B3, FP-rhodamine probe, fluorescence polarization; inhibition, % at 3.39 µM; hit rate 0.28% among 340,000;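 active means inhibition above the screen-wide average of all tested compounds plus 3 SD, cut at about 25% in these data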
Fam108B counter – blocks mouse Fam108B hydrolase in RBBP9 counter-screen; hit rate 0.33% among 300,000; recombinant Fam108B, FP-Rh probe fluorescence polarization; inhibition, % at 9.51 µM;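 active means inhibition above the screen mean inhibition plus 3 SD, computed separately per campaign, cut at about 18% in these data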;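 further: inhibitors lower polarization as less probe binds the enzyme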
pPAFAH inh – inhibitors of human plasma PAF acetylhydrolase (pPAFAH); inhibition, % at 3.39 µM; recombinant pPAFAH, FP-rhodamine probe fluorescence polarization; hit rate 1.5% among 330,000; Q13093;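 active means inhibition above the mean inhibition across the screen plus 3 SD, cut at about 25% in these data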;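 further: inhibitors block binding of the rhodamine activity-based probe so polarization drops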
PAFAH2 FP conf – PAFAH2 (human) inhibition, confirmed; shares compounds with PAFAH2 FP inh; recombinant PAFAH2, FP-rhodamine activity probe, fluorescence polarization; inhibition, % at 3.39 µM; hit rate 65% among 2,300;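 active means mean inhibition over three repeats above a set limit taken from the earlier primary screen, cut at about 30% in these data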;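 further: inhibitor blocks binding of rhodamine activity probe so polarization falls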
Hits are given with their value; 0 = inactive; - = no result shown. In the library only some 2.8% were active in any assay of this set; here they are far more common.

SMILES	PME-1 inh	PAFAH1B2 FP inh	PAFAH2 FP inh	PAFAH1B3 inh	Fam108B counter	pPAFAH inh	PAFAH2 FP conf
COc1cc(OC)c(C(=O)OCC(=O)NC2CCCC2)cc1OC	0	0	51.7	0	0	0	38.6
COC(=O)c1cc(O)cc(OC)c1C(=O)c1c(O)cc(C)cc1O	0	0	0	0	0	0	-
CC(=O)Nc1ccc(S(=O)(=O)NC2C3(C)CCC(C3)C2(C)C)cc1 (centres undefined)	-	0	0	0	-	-	-
CC(=O)Nc1cc(C(=O)OCC(=O)c2ccc(C)cc2)ccc1C	0	0	0	0	0	0	-
NC(=O)COc1ccc(/C=N\NC(=O)CC(=O)NCCc2ccccc2)cc1	0	0	0	0	0	0	-
COc1ccc(CNS(=O)(=O)c2ccc3c(c2)CCN3C(=O)C2CCC2)cc1	0	0	0	0	0	0	-
O=C(COC(=O)c1cccnc1Cl)NC1CCCc2ccccc21 (centres undefined)	-	0	0	0	-	0	-
O=C(COC(=O)c1ccc(F)cc1)NCCc1ccc(F)cc1	0	0	36.2	0	0	0	0
COc1cc(/C=C/C(=O)OCC(=O)N2CCCc3ccccc32)ccc1OCC#N	0	0	40.2	0	-	0	0
O=C(O)C(Cc1ccccc1)N1C(=O)c2c(Cl)c(Cl)c(Cl)c(Cl)c2C1=O (centres undefined)	0	0	32	0	0	0	0
O=C(COC(=O)/C=C/c1ccc(Cl)cc1)Nc1ccc2[nH]c(=O)[nH]c2c1	0	0	0	0	0	0	-
CCNS(=O)(=O)c1ccc(C(=O)OCc2cc(=O)oc3cc(OC)ccc23)cc1	0	0	0	0	0	0	-
CCN(Cc1cccs1)C(=O)CN1C(=O)NC(c2ccccc2)(c2ccccc2)C1=O	0	0	0	0	-	0	-
O=C(COC(=O)/C=C/c1ccc(F)cc1)NCC1CCCO1 (centres undefined)	-	0	37.8	0	-	0	0
Cc1nc(C)c(C(=O)Nc2cccc(C)c2C)s1	0	0	0	0	0	0	-
O=C(c1ccco1)N1CCN(C(=O)c2ccc(-c3ccccc3Cl)o2)CC1	0	0	0	0	-	0	-
CCOc1ncccc1C(=O)OCC(=O)Nc1ccc2c(c1)OCCO2	0	0	55.2	0	-	0	47.0
O=C(COC(=O)c1ccc(CO)cc1)Nc1ccc2ccccc2c1	0	0	80	0	-	0	71
Cc1cccc(C(=O)N2c3ccccc3C(=O)OC2c2ccc3c(c2)OCO3)c1 (centres undefined)	0	0	31	0	0	0	34
CC(C)CCN1C(=O)c2ccc(C(=O)Nc3ccccc3C(=O)O)cc2C1=O	-	0	40.3	0	-	-	0
O=C(OCc1nc(-c2ccccc2Cl)no1)c1ccco1	0	0	42.1	0	-	0	41.2
c1ccc2c(-c3ccc(OCCN4CCCCC4)cc3)c(-c3ccsc3)sc2c1	-	0	0	0	-	0	-
COc1cc(OC)c(N(C)S(=O)(=O)c2cccc(C(=O)OCC(=O)N(C)C3CCCCC3)c2)cc1Cl	-	0	40.0	0	-	-	0
Cc1ccc(-c2nnc(N3CCOCC3)c3ccccc23)cc1S(N)(=O)=O	0	0	0	0	0	0	-
CCOC(=O)C1CN(S(=O)(=O)c2ccc(Cl)cc2)c2cc(S(=O)(=O)CC)ccc2O1 (centres undefined)	0	-	-	-	0	0	-
SMILES	PME-1 inh	PAFAH1B2 FP inh	PAFAH2 FP inh	PAFAH1B3 inh	Fam108B counter	pPAFAH inh	PAFAH2 FP conf
COCCCN(C(=O)C(C)Oc1ccc(Br)cc1)c1c(N)n(Cc2ccccc2)c(=O)[nH]c1=O (centres undefined)	0	0	0	0	0	0	-
Cc1ccc(-n2c(SCC(N)=O)nc3c(c2=O)C2(CCCC2)Cc2ccccc2-3)cc1	0	0	0	0	0	0	-
O=C(c1cc([N+](=O)[O-])ccc1N1CCOCC1)N1CCN(S(=O)(=O)c2cc(Cl)ccc2Cl)CC1	0	0	0	0	0	0	-
CCCn1c(=O)c(C(=O)OCC)c(O)c2cc(Br)ccc21	0	0	0	0	0	0	-
N/C(=N\OC(=O)c1ccc2c(c1)OCO2)c1cccnc1	0	0	0	0	0	0	-
Cc1noc(C)c1COc1ccc(C(=O)OCC(=O)OC(C)(C)C)cc1	0	0	32.4	0	0	0	0
O=C(COC(=O)c1ccccc1F)Nc1cccnc1Cl	0	0	35.1	0	0	0	0
CCN(CC)C(=O)CSc1nc2c(sc(=S)n2-c2ccccc2)c(=O)n1-c1ccccc1OC	-	0	37.1	0	-	-	0
Cc1cc(C)n(-c2ccc(C(=O)OCC(=O)Nc3ccccc3[N+](=O)[O-])cc2)n1	0	0	0	0	0	0	-
CC(=O)NC(c1ccccc1)c1cc([N+](=O)[O-])c2cccnc2c1O (centres undefined)	0	0	0	0	0	0	-
COc1ccc(S(=O)(=O)Cc2ccc(C(=O)NCCc3cc(OC)ccc3OC)o2)cc1	0	0	0	0	0	0	-
CC(=O)c1c(C)[nH]c(C(=O)OCC(=O)N2CC(C)OC(C)C2)c1C (centres undefined)	0	0	0	0	0	0	-
O=C(NC1CCCC1)c1sc(=S)n2c1[nH]c(=O)c1ccccc12	0	0	38.5	0	0	0	31.9
CCn1c(SCc2c(Cl)cccc2Cl)nnc1-c1nn(-c2ccccc2)ccc1=O	0	0	48.9	0	0	0	0
O=C(NCCC1CCCCN1S(=O)(=O)c1cccs1)C(=O)Nc1cccc(F)c1 (centres undefined)	0	0	0	0	0	0	-
Cc1ccccc1OCCOc1cccc(/C=N/NC(=O)Cc2nnc(N)s2)c1	0	0	32.8	0	0	0	0
CCc1ccccc1NC(=O)COC(=O)c1cccs1	0	0	79.9	0	0	0	76.2
O=C(ON=C1CCSCC1)c1ccccc1	0	0	78	0	0	0	76
COc1ccccc1CNS(=O)(=O)CCNC(=O)c1ccccc1	0	0	0	0	0	0	-
O=C(COC(=O)c1cccs1)Nc1ccccc1C(F)(F)F	0	0	76.6	0	0	0	54.4
CCCCN1CC(=O)N2[C@H]3c4cc(C)ccc4OC[C@@H]3[C@H](C(=O)OCC)[C@]2(C)C1=O	0	0	0	0	-	0	-
O=C(c1cc(-c2ccccc2Cl)on1)N1CCN(C(=O)c2ccco2)CC1	0	0	43.1	0	0	0	35.3
O=C(COC(=O)C1CC1)Nc1c(Cl)cccc1C(F)(F)F	0	0	37.6	0	0	0	0
O=C(COC(=O)c1cccnc1Cl)NC1CCCCC1	-	0	71.6	0	-	0	48.8
CCn1c(SCC(=O)Nc2oc(-c3ccccc3)c(-c3ccccc3)c2C#N)nnc1-c1ccncc1	0	0	0	0	0	0	-
SMILES	PME-1 inh	PAFAH1B2 FP inh	PAFAH2 FP inh	PAFAH1B3 inh	Fam108B counter	pPAFAH inh	PAFAH2 FP conf
CN1C[C@H]2CON(C)[C@H]2C[C@H]1c1cccc(N2CCOCC2)c1	-	0	0	0	-	-	-
Cc1cc(C(=O)OCC(=O)NC(C)c2ccc(F)cc2)c(C)o1 (centres undefined)	0	0	48.3	0	-	0	34.4
CC1CC(C)CN(S(=O)(=O)c2cccc(C(=O)N3CCN(c4ccc(F)cc4)CC3)c2)C1 (centres undefined)	0	0	0	0	-	0	-
Cc1c(Cl)cccc1NC(=O)COC(=O)c1ccc(CN2CCCC2=O)cc1	0	0	76.0	0	-	0	67.4
Cc1ccc(/C=C/C(=O)OCC(=O)NC(C)c2ccccc2)o1 (centres undefined)	0	0	54.1	0	-	0	37.8
COc1ccc(/C=C/C(=O)OCC(=O)NCCC2=CCCCC2)cc1	0	0	64.7	0	0	0	53.2
CC1CC1C(=O)OCC(=O)Nc1ccc(Cl)cn1 (centres undefined)	-	0	47.1	0	-	0	38.6
